Source: the supplement of paper PMC8728848
This is one part of a sample in which the strongest signals are shown more often than they occur.

Legend:
Test in all cases: glycan array binding signal (z-score within array); higher = stronger binding
[1] = test system: GlcNAc(b1-3)[GlcNAc(b1-4)][GlcNAc(b1-6)]GlcNAc; conditions: glycan notation: IUPAC condensed, linker removed
How it was run: (§1)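 Arrays were curated from the Consortium for Functional Glycomics database, 3228 in total, and kept only where the protein sequence was available. Binding is expressed as a within-array Z-score. This score was averaged across arrays of the same protein sequence at different concentrations or buffers and across linkers, and negative values can be read as non-binding.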

[2] = test system: GlcNAc(b1-4)[GlcNAc(b1-6)]GalNAc; conditions: glycan notation: IUPAC condensed, linker removed
How it was run: as §1

[3] = test system: GlcNAc(b1-3)[GlcNAc(b1-6)]Gal(b1-4)GlcNAc; conditions: glycan notation: IUPAC condensed, linker removed
How it was run: as §1

[4] = test system: GlcNAc(b1-4)GlcNAc(b1-4)GlcNAc(b1-4)GlcNAc(b1-4)GlcNAc(b1-4)GlcNAc; conditions: glycan notation: IUPAC condensed, linker removed
How it was run: as §1

[5] = test system: GlcNAc(b1-4)GlcNAc(b1-4)GlcNAc(b1-4)GlcNAc(b1-4)GlcNAc; conditions: glycan notation: IUPAC condensed, linker removed; mutation: D138V, E140I
How it was run: as §1

Kdn(a2-3)Gal(b1-3)GlcNAc = conditions: glycan notation: IUPAC condensed, linker removed
How it was run: as §1

[6] = test system: GlcNAc(b1-6)Gal(b1-4)GlcNAc; conditions: glycan notation: IUPAC condensed, linker removed
How it was run: as §1

[7] = test system: GlcNAc6S(b1-3)Gal(b1-4)GlcNAc; conditions: glycan notation: IUPAC condensed, linker removed
How it was run: as §1

Sequence of CHT (Homo sapiens) (chain, as listed by the source): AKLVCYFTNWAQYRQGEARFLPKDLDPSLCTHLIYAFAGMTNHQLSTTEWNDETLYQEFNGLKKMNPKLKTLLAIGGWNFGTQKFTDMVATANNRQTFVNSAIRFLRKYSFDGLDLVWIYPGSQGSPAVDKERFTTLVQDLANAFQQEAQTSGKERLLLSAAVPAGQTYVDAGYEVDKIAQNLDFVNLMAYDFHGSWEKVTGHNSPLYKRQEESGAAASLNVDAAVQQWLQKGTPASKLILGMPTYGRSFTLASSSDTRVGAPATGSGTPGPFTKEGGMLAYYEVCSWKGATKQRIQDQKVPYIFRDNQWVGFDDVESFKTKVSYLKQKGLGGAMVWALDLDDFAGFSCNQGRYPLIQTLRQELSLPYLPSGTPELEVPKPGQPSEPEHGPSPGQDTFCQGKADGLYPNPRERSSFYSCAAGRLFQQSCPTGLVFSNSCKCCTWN
Sequence of PILRa (Mus musculus), Q2YSF3 (Q2YSF3 entry or part of it): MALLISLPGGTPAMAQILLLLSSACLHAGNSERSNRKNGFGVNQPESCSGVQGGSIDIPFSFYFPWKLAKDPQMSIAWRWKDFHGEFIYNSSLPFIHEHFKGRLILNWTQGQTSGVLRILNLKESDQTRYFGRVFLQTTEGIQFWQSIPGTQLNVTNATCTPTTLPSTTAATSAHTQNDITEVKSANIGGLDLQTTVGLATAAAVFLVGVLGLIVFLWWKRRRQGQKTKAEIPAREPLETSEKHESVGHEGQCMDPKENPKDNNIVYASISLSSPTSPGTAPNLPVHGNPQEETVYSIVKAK
Sequence of C3b (Homo sapiens), P01024 (P01024 23-667): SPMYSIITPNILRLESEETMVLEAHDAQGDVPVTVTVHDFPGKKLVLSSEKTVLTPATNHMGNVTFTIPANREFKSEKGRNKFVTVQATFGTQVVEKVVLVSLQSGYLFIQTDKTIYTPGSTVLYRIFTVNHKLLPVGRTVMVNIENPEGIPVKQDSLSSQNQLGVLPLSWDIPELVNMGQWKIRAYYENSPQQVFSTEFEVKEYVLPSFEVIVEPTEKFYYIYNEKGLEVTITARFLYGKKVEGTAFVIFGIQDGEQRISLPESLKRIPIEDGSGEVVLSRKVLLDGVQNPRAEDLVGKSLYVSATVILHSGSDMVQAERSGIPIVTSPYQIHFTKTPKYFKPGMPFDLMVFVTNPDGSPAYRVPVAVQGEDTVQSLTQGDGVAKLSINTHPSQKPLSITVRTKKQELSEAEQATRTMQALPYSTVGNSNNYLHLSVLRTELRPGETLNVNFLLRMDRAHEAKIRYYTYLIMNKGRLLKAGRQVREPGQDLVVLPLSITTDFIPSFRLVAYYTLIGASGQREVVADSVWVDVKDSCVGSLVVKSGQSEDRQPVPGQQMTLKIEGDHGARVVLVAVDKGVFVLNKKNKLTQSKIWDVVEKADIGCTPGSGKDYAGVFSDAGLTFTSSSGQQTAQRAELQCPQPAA
Sequence of CHI3L1 (Homo sapiens), P36222 (P36222 whole entry): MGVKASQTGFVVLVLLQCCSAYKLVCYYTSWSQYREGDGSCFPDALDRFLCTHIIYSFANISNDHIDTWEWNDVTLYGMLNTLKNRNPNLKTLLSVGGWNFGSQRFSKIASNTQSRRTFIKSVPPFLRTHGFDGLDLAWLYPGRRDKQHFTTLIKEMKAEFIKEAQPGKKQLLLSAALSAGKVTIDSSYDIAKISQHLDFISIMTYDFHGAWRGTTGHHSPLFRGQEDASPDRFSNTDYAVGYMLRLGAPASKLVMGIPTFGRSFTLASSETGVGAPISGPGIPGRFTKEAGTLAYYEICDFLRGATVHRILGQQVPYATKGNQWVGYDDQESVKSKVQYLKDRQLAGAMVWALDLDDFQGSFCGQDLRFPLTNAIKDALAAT
Sequence of SRLC (Mus musculus), Q8VIF6 (Q8VIF6 other isoform, or with tags, fused parts or gaps): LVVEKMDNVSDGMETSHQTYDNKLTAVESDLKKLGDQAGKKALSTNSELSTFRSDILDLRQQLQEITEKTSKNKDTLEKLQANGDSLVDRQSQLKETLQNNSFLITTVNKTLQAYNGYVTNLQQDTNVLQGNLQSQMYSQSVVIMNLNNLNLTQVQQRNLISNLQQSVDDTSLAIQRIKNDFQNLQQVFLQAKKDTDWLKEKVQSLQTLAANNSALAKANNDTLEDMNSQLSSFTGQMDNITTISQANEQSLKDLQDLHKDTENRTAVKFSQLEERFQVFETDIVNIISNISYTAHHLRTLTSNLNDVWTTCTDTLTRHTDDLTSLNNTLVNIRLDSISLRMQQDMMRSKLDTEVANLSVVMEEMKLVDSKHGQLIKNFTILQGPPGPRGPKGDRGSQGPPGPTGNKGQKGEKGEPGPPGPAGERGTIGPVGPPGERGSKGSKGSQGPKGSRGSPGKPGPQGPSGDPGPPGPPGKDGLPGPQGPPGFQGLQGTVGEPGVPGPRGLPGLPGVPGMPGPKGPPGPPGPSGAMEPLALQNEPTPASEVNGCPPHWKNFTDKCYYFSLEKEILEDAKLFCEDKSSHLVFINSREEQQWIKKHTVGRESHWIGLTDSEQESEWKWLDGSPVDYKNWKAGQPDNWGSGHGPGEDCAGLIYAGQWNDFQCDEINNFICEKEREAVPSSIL
Sequence of Aggrecan (Rattus norvegicus), NP_071526 (chain, as listed by the source): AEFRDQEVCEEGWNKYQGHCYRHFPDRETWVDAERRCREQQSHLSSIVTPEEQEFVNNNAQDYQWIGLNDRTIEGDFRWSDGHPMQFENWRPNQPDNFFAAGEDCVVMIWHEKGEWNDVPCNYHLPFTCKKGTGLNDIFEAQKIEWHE
Sequence of Avaren (Actinomycete K97) (chain, as listed by the source): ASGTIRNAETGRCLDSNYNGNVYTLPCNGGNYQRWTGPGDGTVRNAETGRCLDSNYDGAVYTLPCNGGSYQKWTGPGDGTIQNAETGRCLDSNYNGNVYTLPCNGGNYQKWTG

C3b (Homo sapiens), P01024 was tested. Which “glycan array binding signal (z-score)” value [1] did it give?
Its value is 7.72.

And the “glycan array binding signal (z-score)” value [2]?
Its value is 2.75.

With Avaren (Actinomycete K97) as the substance, how does the “glycan array binding signal (z-score)” value [3] read?
Its value is -0.108.

Which “glycan array binding signal (z-score)” value [4] does the source give for CHI3L1 (Homo sapiens), P36222 here?
Its value is 15.6.

For MpAFP RI GFP (Marinomonas primoryensis), which “glycan array binding signal (z-score)” value [4] is on record?
The value was -0.527.

What does the source list for CHT (Homo sapiens)?
glycan array binding signal (z-score) ([4]; mutation: D138V, E140I): 11.9; glycan array binding signal (z-score) [5]: 8.66; glycan array binding signal (z-score) (Kdn(a2-3)Gal(b1-3)GlcNAc; mutation: D138V, E140I): -0.105

Which “glycan array binding signal (z-score)” value [2] does the source give for Aggrecan (Rattus norvegicus), NP_071526 here?
Its value is 0.018.

Siglec-8 (Homo sapiens), Q9NYZ4 was tested. Which “glycan array binding signal (z-score)” value ([2]; mutation: R125K) did it give?
Its value is -0.467.

For PILRa (Mus musculus), Q2YSF3, which “glycan array binding signal (z-score)” value [6] is on record?
The value was -0.314.

And the “glycan array binding signal (z-score)” value [7]?
The value was 0.098.

How did the “glycan array binding signal (z-score)” value (Kdn(a2-3)Gal(b1-3)GlcNAc) turn out when HARE (Homo sapiens), Q8WWQ8 was run?
The value was -0.646.

Which “glycan array binding signal (z-score)” value (Kdn(a2-3)Gal(b1-3)GlcNAc) does the source give for SRLC (Mus musculus), Q8VIF6 here?
Its value is -0.229.
